Reference: PubChem BioAssay (EPA / NIEHS)
Inconclusive results are not listed. Calls of active or inactive are those of the source. The calls were made as follows, unless noted: active = hit-call score of the fitted dose curve at least 0.9, where 1 is the maximum; inactive = score below 0.9. Peptide text beside a SMILES is read from it.

Columns and labels:
SERPINA7 (gene 6906) = experiment: CCTE_GLTED_hTBG: CCTE's human Thyroxine-binding Globulin (TBG) Inhibition Assay, Great Lakes Toxicology and Ecology Division (GLTED) Lab (AID 2284343; active = hit-call score of the fitted dose curve at least 0.9, where 1 is the maximum;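 also: active chemicals lower fluorescence versus DMSO baseline by displacing probe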)
Procedure, shortened: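 Fluorescence (ex 380/em 475) reports ANSA displaced from human TBG after a 2 h incubation with test chemical, without cells. Loss of signal indicates displacement, with DMSO serving as baseline.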

[1] = CCTE_Deisenroth_5AR_NBTE_donor: CCTE's 5alpha-reductase NanoBRET Target Engagement Assay […], Deisenroth Lab (AID 2284319); details: actives raise or lower the signal
Procedure, shortened: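 HEK293T cells transiently expressing SRD5A2-NanoLuc, exposed 5 h to chemicals (8 points, 10 nM - 29.9 uM), with testosterone tracer for the final 2 h. Donor luminescence at 460 nm read after Nano-Glo substrate plus extracellular NanoLuc inhibitor; bidirectional fit versus DMSO.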

[2] = CCTE_Deisenroth_5AR_NBTE_acceptor: CCTE's 5alpha-reductase NanoBRET Target Engagement Assay - Autofluorescence Screen, Deisenroth Lab (AID 2284321); details: actives raise or lower the signal;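 also: compound fluorescence in the acceptor channel under 460 nm excitation flags autofluorescence artifacts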
Procedure, shortened: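 Chemicals diluted to a nominal 100 uM in DMSO were scanned at 460 nm excitation. Samples were read in three independent runs (n=3). Gain or loss of acceptor signal was fitted relative to DMSO.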

SRD5A2 (gene 6716) = experiment: CCTE_Deisenroth_5AR_NBTE_ratio: CCTE's 5alpha-reductase NanoBRET Target Engagement Assay - Ratio, Deisenroth Lab (AID 2284322); details: actives raise or lower the signal
Procedure, shortened: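 SRD5A2-NanoLuc HEK293T; cmpd 10 nM-29.9 uM, 3 h preinc + testosterone tracer 2 h; NanoBRET ratio 650/460; bidirectional fit vs DMSO.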

[3] = CCTE_Mundy_HCI_iCellGluta_NOG_NeuriteLength: CCTE's Neurite Outgrowth Assay in iCellGluta cells for Neurite Length, Mundy Lab (AID 2284318; active = hit-call score of the fitted dose curve at least 0.9, where 1 is the maximum)
Procedure, shortened: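 Automated high-content imaging of betaIII-tubulin (Alexa Fluor-488) and Hoechst-stained cells gave neurite length, normalized to the DMSO baseline.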

[4] = CCTE_Mundy_HCI_iCellGluta_NOG_NeuriteCount: CCTE's Neurite Outgrowth Assay in iCellGluta cells for Neurite Count, Mundy Lab (AID 2284342; active = hit-call score of the fitted dose curve at least 0.9, where 1 is the maximum;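 also: chemical exposure about 48 hours starting 2 hours after plating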)
[5] = TAMU_PeakParms_SingleDonor1434_Asystole: Texas A&M University (TAMU) 1.5-hr Human Induced Pluripotent Stem Cell (iPSC)-derived Cardiomyocytes Calcium (Ca+2) Flux Assay for Cardiotoxicity: Asystole (quiescence of beating) (AID 2284328; active = hit-call score of the fitted dose curve at least 0.9, where 1 is the maximum)
Procedure, shortened: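 Average Ca2+-flux peak frequency (beats/s) was recorded in single-donor iPSC-derived cardiomyocytes after 90 min exposure (0.2–100 uM final, 0.5% DMSO). Asystole POD set as EC95 against DMSO, no preprocessing.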

[6] = CCTE_Mundy_HCI_iCellGluta_NOG_NeuronCount: CCTE's Neurite Outgrowth Assay in iCellGluta cells for Neuron Count, Mundy Lab (AID 2284340; active = hit-call score of the fitted dose curve at least 0.9, where 1 is the maximum;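 also: cells fixed about 48 h after compound addition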)
Procedure, shortened: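 Neuron count read by automated high-content imaging of Hoechst 33342 and betaIII-tubulin/Alexa Fluor-488 labelling in human iPSC glutamatergic neurons. Activity fitted relative to DMSO.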

CC(CCC(=O)O)(c1ccc(O)cc1)c1ccc(O)cc1
AC50 (SERPINA7 (gene 6906)): 37.7 µM (active)

Oc1ccccc1Cc1ccccc1O
AC50 (SERPINA7 (gene 6906)): 8.67 µM (active)

CCCCCCCCCCCC(=O)N(C)CC(=O)O
outcome [1]: inactive | outcome [2]: inactive | outcome (SRD5A2 (gene 6716)): inactive

C=CCOC(=O)c1ccc(C(=O)OCC=C)c(C(=O)OCC=C)c1
outcome [1]: inactive | outcome [2]: inactive | outcome (SRD5A2 (gene 6716)): inactive

COc1ccc(C(=O)c2ccccc2)c(O)c1
AC50 (SERPINA7 (gene 6906)): 7.45 µM (active)

CN(C)c1ccc2nc3ccc(=[N+](C)C)cc-3sc2c1
outcome [1]: inactive | AC50 [2]: 10 µM (active) | AC50 (SRD5A2 (gene 6716)): 2.95 µM (active)

Cc1noc(NS(=O)(=O)c2ccc(N)cc2)c1C
outcome [3]: inactive | outcome [4]: inactive

CCCCCCCCCCCCc1ccc(O)cc1
outcome [1]: inactive | outcome [2]: inactive | outcome (SRD5A2 (gene 6716)): inactive | AC50 (SERPINA7 (gene 6906)): 6.15 µM (active)

O=C(O)CCC(=O)O
outcome [1]: inactive | outcome [2]: inactive | outcome (SRD5A2 (gene 6716)): inactive

Cc1ccc([N+](=O)[O-])cc1N
AC50 (SERPINA7 (gene 6906)): 50 µM (active)

CC1=NN(c2ccc(S(=O)(=O)O)cc2)C(=O)C1N=Nc1ccccc1 (stereo unspecified)
outcome [1]: inactive | outcome [2]: inactive | AC50 (SRD5A2 (gene 6716)): 10 µM (active) | AC50 (SERPINA7 (gene 6906)): 27.3 µM (active)

COc1cc(O)c(C(=O)c2ccccc2)cc1S(=O)(=O)O
AC50 (SERPINA7 (gene 6906)): 29.8 µM (active)

Cc1ccc(C)c(OCCCC(C)(C)C(=O)O)c1
AC50 (SERPINA7 (gene 6906)): 27 µM (active)

CCCCOCCOC(=O)COc1ccc(Cl)cc1Cl
AC50 (SERPINA7 (gene 6906)): 12.7 µM (active)

O=C(OCc1ccccc1)c1ccc(O)cc1
outcome [1]: inactive | outcome [2]: inactive | outcome (SRD5A2 (gene 6716)): inactive

COC(=O)[C@H](Cc1ccccc1)NC(=O)[C@@H](N)CC(=O)O (H-Asp-Phe-OMe)
outcome [5]: inactive | outcome [6]: inactive | outcome [4]: inactive

CCCCCC[C@@H](O)C/C=C\CCCCCCCC(=O)OCC(O)CO (stereo partly specified)
AC50 (SERPINA7 (gene 6906)): 26.9 µM (active)
